Source: the supplement of paper PMC3545927
This is one part of the list. The hit rate among all sequences tested is not known here.

Molecular target: furin, P09958
Test: furin cleavage Z-score vs untreated control; higher = more cleavage, active = 3.5 or more, inactive = 1 or less, 8 variable residues between constant flanks
Outline: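 Furin cleavage was scored on 8-mer peptides joined to a cDNA oligonucleotide and bound to magnetic beads at the N-terminus. Digestion with purified furin (1:10 enzyme:substrate, 0.01 ml, 50 mM HEPES pH 7.5, CaCl2, NaCl) lasted 7.5, 15 or 30 min. Freed DNA was tagged with adapters by PCR, sequenced and counted; the cleavage Z-score is the lowess-adjusted log count versus furin-free reactions, scaled by median absolute deviation.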

furin, P09958, sequence (P09958 whole entry): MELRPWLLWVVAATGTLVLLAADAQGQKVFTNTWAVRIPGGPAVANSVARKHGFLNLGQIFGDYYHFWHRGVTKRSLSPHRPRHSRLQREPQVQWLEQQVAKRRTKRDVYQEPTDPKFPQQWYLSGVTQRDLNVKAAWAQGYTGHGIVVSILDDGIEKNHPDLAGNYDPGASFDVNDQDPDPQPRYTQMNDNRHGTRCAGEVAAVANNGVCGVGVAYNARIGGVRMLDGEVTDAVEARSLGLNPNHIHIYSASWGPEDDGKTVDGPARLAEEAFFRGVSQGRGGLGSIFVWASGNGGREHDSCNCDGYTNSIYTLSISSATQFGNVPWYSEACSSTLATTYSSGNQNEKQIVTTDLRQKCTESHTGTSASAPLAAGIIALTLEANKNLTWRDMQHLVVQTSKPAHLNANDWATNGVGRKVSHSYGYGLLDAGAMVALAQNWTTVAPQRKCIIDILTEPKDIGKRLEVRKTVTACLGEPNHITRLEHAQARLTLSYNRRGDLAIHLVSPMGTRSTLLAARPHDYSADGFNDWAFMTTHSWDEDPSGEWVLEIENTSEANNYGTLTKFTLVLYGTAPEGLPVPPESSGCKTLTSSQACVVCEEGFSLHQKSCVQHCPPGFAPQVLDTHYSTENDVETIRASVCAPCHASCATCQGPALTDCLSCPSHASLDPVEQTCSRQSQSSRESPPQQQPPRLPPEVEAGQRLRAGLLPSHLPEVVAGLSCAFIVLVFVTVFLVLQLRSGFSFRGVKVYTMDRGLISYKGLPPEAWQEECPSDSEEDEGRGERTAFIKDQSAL

Row | Sequence | furin cleavage Z-score (7.5 min) | furin cleavage Z-score (15 min) | furin cleavage Z-score (30 min)
1 | CAVVCCSVSYAGNASASA [HC2050] | -0.658 (inactive) | -0.454 (inactive) | -0.515 (inactive)
2 | CAMEECSQHAAGNASASA [HC1763] | -0.182 (inactive) | -0.0436 (inactive) | 1.21
3 | CAMENCSQHLAGNASASA [HC1721] | 0.959 (inactive) | 2.87 | 0.898 (inactive)
4 | CATFPCSGSWAGNASASA [HC1847] | -0.0484 (inactive) | -0.806 (inactive) | -1.82 (inactive)
5 | CARQKRSVENAGNASASA [FS-3038] | 10.2 (active) | 9.71 (active) | 8.9 (active)
6 | CAQTKQSGENAGNASASA [HC948] | -0.725 (inactive) | -1.67 (inactive) | -1.53 (inactive)
7 | CAATLCSALYAGNASASA [HC295] | 1.6 | -0.694 (inactive) | 0.385 (inactive)
8 | CARQYRSAYYAGNASASA [FS-2591] | -0.594 (inactive) | 0.967 (inactive) | 2.18
9 | CAIGKRSVEYAGNASASA [FS-1984] | 1.53 | 2.52 | 3.58 (active)
10 | CARQKRILVNAGNASASA [FS-1768] | -0.183 (inactive) | -1.46 (inactive) | 0.612 (inactive)
11 | CAIPDREVLYAGNASASA [HC1008] | -1.25 (inactive) | -0.885 (inactive) | -0.354 (inactive)
12 | CADQKRSLESAGNASASA [FS-2246] | -0.764 (inactive) | -1.16 (inactive) | -0.0942 (inactive)
13 | CARQKRSDLYAGNASASA [FS-1966] | 4.32 (active) | 5.36 (active) | 5.43 (active)
14 | CAYPKRSSEVAGNASASA [FS-2323] | -0.277 (inactive) | -2 (inactive) | 0.081 (inactive)
15 | CALQKRSSRHAGNASASA [FS-2631] | 5.41 (active) | 7.89 (active) | 8.89 (active)
16 | CAAWKSKKTPAGNASASA [HC1474] | -0.115 (inactive) | 0.0818 (inactive) | -0.362 (inactive)
17 | CAGRDKNQVEAGNASASA [HC685] | 0.288 (inactive) | -0.161 (inactive) | -1.36 (inactive)
18 | CAAQLHVWIPAGNASASA [HC588] | -0.31 (inactive) | -0.454 (inactive) | -0.108 (inactive)
19 | CAINGLPVSAAGNASASA [HC659] | -0.744 (inactive) | -0.464 (inactive) | -0.336 (inactive)
20 | CARQKRSSEAAGNASASA [FS-3037] | 9.89 (active) | 9.51 (active) | 6.34 (active)
21 | CAWSTVSSEAAGNASASA [HC1363] | 1.2 | -0.449 (inactive) | 0.19 (inactive)
22 | CARQKRSVSIAGNASASA [FS-2170] | 3.57 (active) | 5.04 (active) | 6.27 (active)
23 | CARQKRIHSAAGNASASA [FS-2361] | -1.05 (inactive) | -0.069 (inactive) | -0.712 (inactive)
